Gli-Sufu block: Gli-Sufu pathway antagonists, primary screen, luciferase luminescence, Sufu-KO-LIGHT cells, uHTS; Sufu-KO-LIGHT fibroblasts, Gli luciferase reporter luminescence; AID 588413, 2011; inhibition, % at 5 µM; actives 0.74% (n = 340,000);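 active = inhibition above about 55%, limit read from the data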
Jurkat NFkB inh: inhibitors of induced NF-kB luciferase reporter, primary screen, TCR NF-kB activation inhibitor project, cell-based, luminescence, uHTS | AID 435003, 2010 | Jurkat, PMA/ionomycin-induced NF-kB luciferase reporter | actives 0.53% (n = 330,000) | inhibition, % at 4 µM; in the data active = inhibition above about 50%
aSyn UTR inh: MLPCN primary screen, SNCA 5' untranslated region | alpha-synuclein 5'UTR reporter, inhibitor activity | inhibition, % (tested at 7.5 µM) | AID 1813, 2009 | actives 0.82% (n = 300,000); in the data active = inhibition above about 60%;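 also: H4 neuroglioblastoma cells stably carrying SNCA 5'UTR luciferase fusion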
697 NFkB inh: inhibitors of PMA/ionomycin-induced NF-kB reporter, 697 cells, primary screen, B-cell NF-kB inhibitor project, cell-based, luminescence, uHTS; 697 B-cell NF-kB luciferase reporter, 16 h; actives 0.33% (n = 330,000); AID 435022, 2010; inhibition, % at 4 µM; in the data active = inhibition above about 35%
CSC inhib: cancer stem cell viability inhibitors, primary screen, luminescence; cancer stem cell-like cells viability; inhibition, % at 7.5 µM; actives 1.1% (n = 300,000); AID 2717, 2010; in the data active = inhibition above about 75%; tested in HMLE shEcad cells
Mdm2 MdmX PPI: inhibitors of human Mdm2-MdmX association, primary screen, cell-based, luminescence, split luciferase, SaOS-2, uHTS; SaOS-2 split-luciferase Mdm2/MdmX complementation; Protein Mdm4 (Homo sapiens) + E3 ubiquitin-protein ligase Mdm2 (Homo sapiens), …; inhibition, % at 8 µM; actives 3% (n = 330,000); AID 485346, 2010;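 active = inhibition of at least 50% at 8 µM in the primary screen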
Target sequence (O15151 whole entry, looked up): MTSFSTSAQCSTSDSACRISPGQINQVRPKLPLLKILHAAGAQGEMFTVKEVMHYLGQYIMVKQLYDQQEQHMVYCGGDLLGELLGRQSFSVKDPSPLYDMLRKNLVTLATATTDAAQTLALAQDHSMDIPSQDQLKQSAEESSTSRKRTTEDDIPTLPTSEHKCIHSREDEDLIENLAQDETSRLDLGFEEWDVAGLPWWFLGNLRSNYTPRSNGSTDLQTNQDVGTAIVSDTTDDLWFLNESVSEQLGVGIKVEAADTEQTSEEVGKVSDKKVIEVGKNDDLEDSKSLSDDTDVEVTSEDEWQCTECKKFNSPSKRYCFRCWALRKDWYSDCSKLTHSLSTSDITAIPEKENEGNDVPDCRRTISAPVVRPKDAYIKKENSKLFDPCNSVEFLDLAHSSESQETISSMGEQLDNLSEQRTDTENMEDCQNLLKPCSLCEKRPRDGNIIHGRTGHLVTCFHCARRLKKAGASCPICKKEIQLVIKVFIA
Target sequence (Q00987 whole entry, looked up): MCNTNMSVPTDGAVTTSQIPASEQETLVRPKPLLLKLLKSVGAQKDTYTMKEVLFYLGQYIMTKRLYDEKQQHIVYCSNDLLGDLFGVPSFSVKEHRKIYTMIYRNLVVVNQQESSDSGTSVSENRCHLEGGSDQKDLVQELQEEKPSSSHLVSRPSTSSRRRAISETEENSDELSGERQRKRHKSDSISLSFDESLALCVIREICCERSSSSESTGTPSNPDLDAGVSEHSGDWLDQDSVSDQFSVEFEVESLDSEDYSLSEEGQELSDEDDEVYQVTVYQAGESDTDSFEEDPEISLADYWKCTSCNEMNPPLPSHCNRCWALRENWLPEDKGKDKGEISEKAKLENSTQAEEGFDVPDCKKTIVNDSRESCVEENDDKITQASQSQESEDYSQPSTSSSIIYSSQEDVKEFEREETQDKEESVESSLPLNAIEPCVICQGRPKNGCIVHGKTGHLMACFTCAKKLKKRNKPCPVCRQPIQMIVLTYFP
Jurkat NFkB conf: PMA/ionomycin-induced NF-kB reporter inhibitors, Jurkat retest, confirmation, T-cell NF-kB inhibitor project, cell-based, luminescence, single concentration | shares compounds with Jurkat NFkB inh | Jurkat NF-kB luciferase, 16 h | inhibition, % at 4 µM | actives 27% (n = 2,700);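 active = inhibition reaching about 45% at 4 µM in either replicate, limit read from the data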
Numbers stand for hits; 0 = inactive; ? = inconclusive; - = no result shown. Sampled rows, rich in hits. Any-hit rate of the full collection: about 4.5%.

SMILES	Gli-Sufu block	Jurkat NFkB inh	aSyn UTR inh	697 NFkB inh	CSC inhib	Mdm2 MdmX PPI	Jurkat NFkB conf
Cc1cccc(OCC(=O)NCCCNC(=O)c2ccc(C)nc2)c1	0	0	0	0	0	0	-
Cc1ccc(NC(=O)CSc2n[nH]c(-c3ccco3)n2)cc1	0	0	0	0	0	0	-
Cn1c(=NC(=O)CS(=O)(=O)c2ccccc2)sc2ccccc21	0	0	0	0	0	0	-
O=C(/C=C/c1ccccc1)c1c[nH]c2ccccc12	0	0	0	0	0	0	0
CCN(CC)CCNc1cc(C)c(C#N)c2nc3ccccc3n12	0	0	0	0	0	0	-
COc1ccc(-c2cc(C(=O)NCC(C)C)no2)cc1	0	0	0	0	-	0	0
CCOC(=O)c1cnc2c(ccc3ccccc32)c1N	0	0	0	0	0	0	0
COc1ccc2[nH]cc(CCNC(=O)CS(=O)(=O)Cc3ccccc3)c2c1	0	0	0	0	0	0	-
CC(C)(C)C(=O)N/C(N)=N/c1nc2ccccc2o1	0	0	0	0	0	0	0
COc1cccc(S(=O)(=O)Nc2ccc(C(=O)Nc3ccncc3)cc2)c1	0	0	0	0	0	0	-
O=C(CSc1ccc2c(c1)OCCO2)N1CCN(c2ccccc2)CC1	0	0	-	0	0	0	-
O=C(CNC(=O)c1ccccc1)N/N=C/c1cc(Br)ccc1O	0	0	0	0	0	0	-
O=C(Nc1nnc(-c2ccc(Br)cc2)o1)c1cccc(N2C(=O)CCC2=O)c1	0	0	0	0	0	0	-
Cc1nn(-c2ccc(Cl)cc2)c(=O)c2ccccc12	0	0	0	0	0	0	-
CN(C)CCCN(C(=O)c1ccc2c(c1)CCCC2)c1nc2c(F)cccc2s1	0	0	0	0	0	0	-
CCCC(=O)NC(C)c1nc2ccccc2n1C (stereo not drawn)	0	0	0	0	0	0	-
O=C(c1ccccc1)c1cnc(Nc2ccccc2Cl)s1	0	0	0	0	0	0	0
CC[n+]1c(/C=C/c2ccc(OC(C)=O)c(OC)c2)ccc2ccccc21	0	0	0	0	0	0	-
COc1ccc2c(c1OC)C(=O)N(c1cccc(C(F)(F)F)c1)C2	0	0	0	0	0	0	0
O=S(=O)(/N=C(/Nc1nc2ccccc2s1)c1ccccc1)c1ccccc1	0	0	-	0	0	0	0
O=C(Nc1ccc2oc(-c3cccc4ccccc34)nc2c1)c1ncn[nH]1	0	0	0	0	0	0	-
COc1cc2ccccc2cc1C(=O)NC1CCC(C)CC1 (stereo not drawn)	0	95	-	0	0	0	0
c1ccc(-c2csc3ncnc(NCCN4CCOCC4)c23)cc1	0	0	0	0	0	0	-
Cn1c(=O)c2c(nc(NCc3cccnc3)n2Cc2cccc(C(F)(F)F)c2)n(C)c1=O	0	0	0	0	0	0	-
CCOc1ccccc1N=c1oc2cc(O)ccc2cc1C(=O)NCC1CCCO1 (stereo not drawn)	0	0	0	0	-	0	-
SMILES	Gli-Sufu block	Jurkat NFkB inh	aSyn UTR inh	697 NFkB inh	CSC inhib	Mdm2 MdmX PPI	Jurkat NFkB conf
COCCCNC(=O)C(=O)Nc1ccc2c(c1)N(S(=O)(=O)c1cccs1)CCC2	0	62	?	0	-	0	57
C=CCNc1nc(-c2ccc3c(c2)OCCO3)cs1	0	0	0	0	0	0	0
Cc1c(CC(=O)NCCC(=O)O)c(=O)oc2cc3oc4c(c3cc12)CCCC4	0	0	0	0	0	0	-
COC(=O)CSc1nc2cc(OC)ccc2cc1C#N	0	0	0	0	0	0	0
CC(C)NC(=O)COC(=O)c1ccc(Cl)c(S(N)(=O)=O)c1	0	0	0	0	0	0	-
Cc1cccc(-c2noc(-c3ccc(Cl)cc3[N+](=O)[O-])n2)c1	0	0	0	0	0	0	0
CC1(C)Cc2nc3sc4c(=O)n(CC(=O)NCc5ccco5)cnc4c3cc2CO1	0	50	0	0	-	0	0
Cc1nc2ccc(NC(=O)c3ccc(Cl)s3)cc2s1	0	0	0	0	0	0	0

Screening results from PubChem.
